# Measurements published in the supplement of paper PMC10849652.
# Of roughly 7,900 targets only a part is listed; those with a hit were picked by preference. About 0.6% of all pairs of compound and target were hits.
# Compound: COC1=CC=C(C=C1)CN2C=CC3=C2C=C(C=C3)C(=O)NO
# Assay: log2 fold change, soluble protein after heating vs DMSO (PISA); higher = thermal stabilisation; K562 cells, 10 uM, 30 min; active = over 0.2 and 3.5 SD of the protein, either way, in both replicates (recomputed)
# Procedure, shortened: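 K562 cells at 2×10^6 cells/mL were treated for 30 min with 10 μM compound, and aliquots were heated for 3 min over 48°C-58°C before pooling. Extraction used PBS with 0.5% NP-40 at 4°C, and soluble protein was the supernatant after 21,000xg for 90 min, measured by TMTpro 16plex LC-MS/MS with channel sums equalised. Thermal stability values, relative to control samples and from duplicates, are log2 fold changes.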
# Sequence of UniProt Q9NUM4 (Q9NUM4 whole entry, looked up): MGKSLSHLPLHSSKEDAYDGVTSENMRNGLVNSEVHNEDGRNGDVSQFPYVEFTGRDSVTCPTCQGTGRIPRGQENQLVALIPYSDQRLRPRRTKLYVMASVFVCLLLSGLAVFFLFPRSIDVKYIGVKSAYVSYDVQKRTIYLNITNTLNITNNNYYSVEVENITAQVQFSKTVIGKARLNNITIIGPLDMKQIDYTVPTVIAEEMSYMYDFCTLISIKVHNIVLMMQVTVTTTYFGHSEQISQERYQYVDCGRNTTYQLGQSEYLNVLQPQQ
# Sequence of UniProt P21796 (P21796 whole entry, looked up): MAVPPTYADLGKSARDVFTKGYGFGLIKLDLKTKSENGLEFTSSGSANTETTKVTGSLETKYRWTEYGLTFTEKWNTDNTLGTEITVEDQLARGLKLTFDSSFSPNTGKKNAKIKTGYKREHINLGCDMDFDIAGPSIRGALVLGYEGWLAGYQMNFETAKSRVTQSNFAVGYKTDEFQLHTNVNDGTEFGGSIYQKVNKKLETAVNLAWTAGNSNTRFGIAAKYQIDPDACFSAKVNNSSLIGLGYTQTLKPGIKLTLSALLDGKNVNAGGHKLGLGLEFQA
# Sequence of UniProt Q9P253 (Q9P253 whole entry, looked up): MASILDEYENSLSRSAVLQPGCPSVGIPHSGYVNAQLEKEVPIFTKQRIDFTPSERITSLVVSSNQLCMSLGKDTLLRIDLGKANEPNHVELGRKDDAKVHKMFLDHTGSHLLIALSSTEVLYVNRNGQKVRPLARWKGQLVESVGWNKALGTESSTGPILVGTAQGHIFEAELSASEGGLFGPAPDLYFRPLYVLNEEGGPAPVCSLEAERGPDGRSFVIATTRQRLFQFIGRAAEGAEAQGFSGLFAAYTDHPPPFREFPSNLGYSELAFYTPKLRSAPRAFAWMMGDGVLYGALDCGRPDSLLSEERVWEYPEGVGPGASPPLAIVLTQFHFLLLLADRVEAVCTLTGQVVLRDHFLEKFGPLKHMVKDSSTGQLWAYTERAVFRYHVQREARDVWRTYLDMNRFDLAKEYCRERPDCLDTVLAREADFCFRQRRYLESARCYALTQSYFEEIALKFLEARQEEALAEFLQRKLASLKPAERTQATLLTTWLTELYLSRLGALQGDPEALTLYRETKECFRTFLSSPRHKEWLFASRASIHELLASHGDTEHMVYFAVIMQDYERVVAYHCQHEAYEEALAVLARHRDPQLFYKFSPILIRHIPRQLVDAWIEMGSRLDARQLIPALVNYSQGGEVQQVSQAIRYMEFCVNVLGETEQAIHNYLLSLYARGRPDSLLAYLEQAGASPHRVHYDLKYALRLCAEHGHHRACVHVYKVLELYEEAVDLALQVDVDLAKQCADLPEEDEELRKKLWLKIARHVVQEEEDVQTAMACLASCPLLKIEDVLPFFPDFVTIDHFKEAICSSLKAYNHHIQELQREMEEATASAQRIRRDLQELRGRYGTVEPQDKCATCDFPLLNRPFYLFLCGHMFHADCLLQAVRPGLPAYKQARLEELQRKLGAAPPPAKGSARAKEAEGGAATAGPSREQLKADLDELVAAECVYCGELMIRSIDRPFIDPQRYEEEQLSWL
# Sequence of UniProt Q9UEU0 (Q9UEU0 whole entry, looked up): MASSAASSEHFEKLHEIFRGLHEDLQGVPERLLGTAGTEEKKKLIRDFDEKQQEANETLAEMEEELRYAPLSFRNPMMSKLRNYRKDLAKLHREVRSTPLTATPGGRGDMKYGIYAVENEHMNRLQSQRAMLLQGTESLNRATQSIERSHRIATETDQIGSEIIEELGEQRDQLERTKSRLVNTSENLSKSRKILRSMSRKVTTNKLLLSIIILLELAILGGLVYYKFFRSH
# Sequence of UniProt Q13263 (Q13263 whole entry, looked up): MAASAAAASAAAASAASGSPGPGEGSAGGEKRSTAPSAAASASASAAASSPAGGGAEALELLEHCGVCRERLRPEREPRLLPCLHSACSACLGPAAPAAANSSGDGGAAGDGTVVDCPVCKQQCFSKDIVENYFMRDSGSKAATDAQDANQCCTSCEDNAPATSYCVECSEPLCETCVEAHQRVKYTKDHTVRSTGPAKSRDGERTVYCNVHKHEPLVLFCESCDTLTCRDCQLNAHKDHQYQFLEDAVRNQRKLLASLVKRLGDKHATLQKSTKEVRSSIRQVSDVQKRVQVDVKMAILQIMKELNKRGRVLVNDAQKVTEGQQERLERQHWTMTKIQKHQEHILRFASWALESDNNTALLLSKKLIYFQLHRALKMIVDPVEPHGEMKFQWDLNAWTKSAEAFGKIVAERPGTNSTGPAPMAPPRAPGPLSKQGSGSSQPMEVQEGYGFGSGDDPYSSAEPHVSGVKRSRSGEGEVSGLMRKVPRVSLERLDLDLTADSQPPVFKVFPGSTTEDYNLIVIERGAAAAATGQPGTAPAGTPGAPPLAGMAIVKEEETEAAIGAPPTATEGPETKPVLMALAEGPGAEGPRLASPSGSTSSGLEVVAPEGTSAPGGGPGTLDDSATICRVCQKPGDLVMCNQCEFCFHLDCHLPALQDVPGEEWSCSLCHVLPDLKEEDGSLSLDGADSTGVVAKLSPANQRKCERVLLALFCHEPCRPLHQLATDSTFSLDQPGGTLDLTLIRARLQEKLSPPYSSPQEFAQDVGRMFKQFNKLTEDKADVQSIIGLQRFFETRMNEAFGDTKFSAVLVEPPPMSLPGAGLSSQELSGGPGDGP
# Sequence of UniProt Q7Z7E8 (Q7Z7E8 whole entry, looked up): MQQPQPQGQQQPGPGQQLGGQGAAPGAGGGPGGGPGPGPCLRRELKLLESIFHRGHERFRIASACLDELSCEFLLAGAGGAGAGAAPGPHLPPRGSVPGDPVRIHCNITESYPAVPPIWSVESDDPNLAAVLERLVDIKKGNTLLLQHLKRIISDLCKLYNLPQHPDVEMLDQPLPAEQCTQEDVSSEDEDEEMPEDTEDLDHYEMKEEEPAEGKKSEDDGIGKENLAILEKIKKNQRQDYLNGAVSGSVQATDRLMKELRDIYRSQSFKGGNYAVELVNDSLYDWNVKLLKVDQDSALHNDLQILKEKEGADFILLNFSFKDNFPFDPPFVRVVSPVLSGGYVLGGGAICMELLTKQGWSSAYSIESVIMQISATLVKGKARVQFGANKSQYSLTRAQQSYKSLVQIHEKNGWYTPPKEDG
# Sequence of UniProt P54578 (P54578 whole entry, looked up): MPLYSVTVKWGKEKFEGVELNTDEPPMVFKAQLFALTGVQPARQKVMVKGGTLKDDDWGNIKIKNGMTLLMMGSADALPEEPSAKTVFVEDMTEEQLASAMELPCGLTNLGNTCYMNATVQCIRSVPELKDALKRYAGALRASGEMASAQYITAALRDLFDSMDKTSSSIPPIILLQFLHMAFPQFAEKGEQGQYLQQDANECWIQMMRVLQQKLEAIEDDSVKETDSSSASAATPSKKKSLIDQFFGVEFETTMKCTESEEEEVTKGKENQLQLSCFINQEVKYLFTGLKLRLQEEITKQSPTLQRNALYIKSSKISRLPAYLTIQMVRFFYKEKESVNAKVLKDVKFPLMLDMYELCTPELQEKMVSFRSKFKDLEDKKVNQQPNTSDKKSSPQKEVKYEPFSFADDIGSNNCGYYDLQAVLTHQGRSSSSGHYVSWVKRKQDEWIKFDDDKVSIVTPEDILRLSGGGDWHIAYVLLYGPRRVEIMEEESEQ
# Sequence of UniProt Q5U3C3 (Q5U3C3 whole entry, looked up): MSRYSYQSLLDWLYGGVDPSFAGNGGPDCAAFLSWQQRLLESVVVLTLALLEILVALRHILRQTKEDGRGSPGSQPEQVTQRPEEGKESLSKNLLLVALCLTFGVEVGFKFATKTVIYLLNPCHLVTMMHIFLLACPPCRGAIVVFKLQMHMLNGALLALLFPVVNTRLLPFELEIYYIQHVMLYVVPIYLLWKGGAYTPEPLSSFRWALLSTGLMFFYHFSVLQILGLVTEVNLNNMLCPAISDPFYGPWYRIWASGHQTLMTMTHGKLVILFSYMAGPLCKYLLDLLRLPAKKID
# Sequence of UniProt P13010 (P13010 whole entry, looked up): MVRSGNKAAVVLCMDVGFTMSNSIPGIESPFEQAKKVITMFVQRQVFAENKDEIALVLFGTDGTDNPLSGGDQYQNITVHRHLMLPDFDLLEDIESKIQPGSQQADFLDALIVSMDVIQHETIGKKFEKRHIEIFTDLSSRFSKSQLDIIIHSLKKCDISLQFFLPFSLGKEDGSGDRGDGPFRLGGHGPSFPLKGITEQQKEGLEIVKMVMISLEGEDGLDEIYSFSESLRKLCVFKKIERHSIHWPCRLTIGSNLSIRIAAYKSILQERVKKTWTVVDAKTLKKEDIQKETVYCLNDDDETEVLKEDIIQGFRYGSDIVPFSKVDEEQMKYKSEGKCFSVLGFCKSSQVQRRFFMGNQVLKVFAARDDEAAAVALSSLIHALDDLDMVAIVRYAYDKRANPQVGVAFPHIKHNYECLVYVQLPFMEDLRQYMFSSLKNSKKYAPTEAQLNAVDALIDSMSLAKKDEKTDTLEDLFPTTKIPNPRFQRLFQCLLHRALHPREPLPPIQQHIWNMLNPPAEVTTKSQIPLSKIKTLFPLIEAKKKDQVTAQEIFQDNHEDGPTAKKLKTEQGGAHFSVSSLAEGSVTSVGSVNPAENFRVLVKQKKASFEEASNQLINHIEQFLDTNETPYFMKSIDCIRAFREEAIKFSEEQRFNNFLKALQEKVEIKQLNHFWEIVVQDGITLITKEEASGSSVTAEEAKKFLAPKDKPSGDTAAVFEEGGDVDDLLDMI
# Sequence of UniProt Q96AJ9 (Q96AJ9 whole entry, looked up): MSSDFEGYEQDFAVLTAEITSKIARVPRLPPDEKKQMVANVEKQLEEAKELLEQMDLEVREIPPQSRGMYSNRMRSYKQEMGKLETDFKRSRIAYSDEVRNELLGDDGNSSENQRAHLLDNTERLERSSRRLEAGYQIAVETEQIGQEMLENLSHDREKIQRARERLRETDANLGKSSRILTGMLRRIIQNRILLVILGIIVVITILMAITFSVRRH
# Sequence of UniProt A0PJW6 (A0PJW6 whole entry, looked up): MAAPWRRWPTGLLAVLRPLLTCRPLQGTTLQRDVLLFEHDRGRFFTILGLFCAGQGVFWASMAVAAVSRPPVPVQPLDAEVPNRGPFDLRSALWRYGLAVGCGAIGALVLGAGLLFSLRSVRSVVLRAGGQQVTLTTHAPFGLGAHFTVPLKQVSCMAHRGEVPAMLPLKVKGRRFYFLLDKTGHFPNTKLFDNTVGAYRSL
row,Target,log2 fold change
1,TSG101 (UniProt Q99816),0 (inactive)
2,VTA1 (UniProt Q9NP79),-0.01 (inactive)
3,VDAC1 (UniProt P21796),0 (inactive)
4,"WASHC2C, A0A096LPC5",-0.072 (inactive)
5,VTI1B (UniProt Q9UEU0),-0.089 (inactive)
6,UBE2Q1 (UniProt Q7Z7E8),-0.09 (inactive)
7,TMEM106B (UniProt Q9NUM4),0.021 (inactive)
8,TMEM164 (UniProt Q5U3C3),0.045 (inactive)
9,USP48 isoform 8 (UniProt Q86UV5),0.155 (inactive)
10,USP15 (UniProt Q9Y4E8),0.027 (inactive)
11,UFD1 isoform 1 (UniProt Q92890),0.225 (active)
12,WDR46 (UniProt O15213),-0.129 (inactive)
13,USP14 (UniProt P54578),0.023 (inactive)
14,XPNPEP3 (UniProt Q9NQH7),-0.12 (inactive)
15,UCHL5 (UniProt Q9Y5K5),0.023 (inactive)
16,VPS16 (UniProt Q9H269),0.018 (inactive)
17,VAMP7 (UniProt P51809),0.035 (inactive)
18,XPO1 (UniProt O14980),0.074 (inactive)

row,Target,log2 fold change
1,TNFRSF10A (UniProt O00220),-0.046 (inactive)
2,UBLCP1 (UniProt Q8WVY7),-0.046 (inactive)
3,TMEM189-UBE2V1 (UniProt I3L0A0),-0.034 (inactive)
4,WASH2P (UniProt Q6VEQ5),0.007 (inactive)
5,VTI1A (UniProt Q96AJ9),0.014 (inactive)
6,TNNC2 (UniProt P02585),-0.037 (inactive)
7,TMEM223 (UniProt A0PJW6),-0.042 (inactive)
8,U2AF1 isoform 2 (UniProt Q01081),0.165 (inactive)
9,XRCC5 (UniProt P13010),0.19 (inactive)
10,TNPO1 (UniProt Q92973),-0.008 (inactive)
11,VPS52 (UniProt Q8N1B4),-0.003 (inactive)
12,TMEM263 (UniProt Q8WUH6),-0.096 (inactive)
13,USP25 isoform 3 (UniProt Q9UHP3),-0.011 (inactive)
14,VPS50 (UniProt Q96JG6),0.023 (inactive)
15,UBAP1 isoform 4 (UniProt Q9NZ09),-0.018 (inactive)
16,TNPO2 (UniProt O14787),-0.022 (inactive)
17,VPS18 (UniProt Q9P253),-0.011 (inactive)
18,TRIM28 (UniProt Q13263),0.015 (inactive)
